Where “and” joins values, the source holds several entries; their conditions need not be identical. Equal values may be shown once. Inconclusive results are not listed. Where a structure was tested more than once in an assay, its records may differ in their call. Calls of active or inactive are those of the source. Unless noted, calls follow the shape of the dose curve; as a rule, active = well fitted curve in the direction sought with a large enough effect in the repeat runs; inconclusive = weak or mixed curves; inactive = no such curve, though single readings can be large; an effect the other way counts as inactive or inconclusive.
Columns and labels:
[1] = qHTS assay to identify small molecule antagonists of the progesterone receptor (PR) signaling pathway - cell viability counter screen (AID 1346798); also: series mostly up to about 92 µM; nearly all actives have a fitted effect of over 50% in size
Procedure, shortened: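 Viability was determined by ATP-based luminescence (CellTiter-Glo) in PR-UAS-bla HEK293T cells cultured in 2% charcoal-stripped serum and incubated 16 hr with compounds under R5020 stimulation.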

[2] = qHTS assay to identify small molecule agonists of the progesterone receptor (PR) signaling pathway - cell viability counter screen (AID 1346799; calls by dose curve; also: nearly all actives have a fitted effect of over 45% in size)
Procedure, shortened: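 Viability was scored by ATP luminescence (CellTiter-Glo, 30 min, room temperature) in the same wells used for the reporter readout, after 16 hr compound exposure of PR-UAS-bla HEK293T cells.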

[3] = qHTS assay to identify small molecule antagonists of the TGF-beta/Smad signaling pathway - cell viability counter screen (AID 1346824); also: nearly all actives have a fitted effect of over 50% in size
Procedure, shortened: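 SBE-bla HEK 293T cells, incubated overnight, then compound plus 0.25 ng/mL TGF-beta1 (stock added) for 5 hr at 37 C. Viability was read in the same wells by CellTiter-Glo luminescence after 30 min at room temperature.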

[4] = qHTS assay to identify small molecule agonists of the TGF-beta/Smad signaling pathway - cell viability counter screen (AID 1346829); also: top concentration of the series differs between compounds; nearly all actives have a fitted effect of over 45% in size
Procedure, shortened: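 Here the cytotoxicity of library compounds is measured in SBE-bla HEK 293T cells treated for 5 hr, using CellTiter-Glo added to wells already read for the beta-lactamase reporter.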

[5] = qHTS assay to identify small molecule agonists of the TGF-beta/Smad signaling pathway (AID 1346859; active = well fitted activation curve with a large enough effect in the signal ratio in the repeat runs, not every such curve was filed as active; the % refers to the signal ratio; also: series mostly up to about 77 µM)
Procedure, shortened: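 Dual-wavelength fluorescence (460/530 nm emission) quantified beta-lactamase expression under the Smad binding element in HEK 293T cells following 5 hr compound treatment at 37 C.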

[6] = target: Thyrotropin-releasing hormone receptor (Homo sapiens) (UniProt P34981); test: qHTS assay to identify small molecule antagonists of the thyrotropin-releasing hormone receptor (TRHR) signaling pathway (AID 1346877; active = well fitted inhibition curve with a large enough effect in the repeat runs, not every such curve was filed as active; also: series mostly up to about 51 µM)
Procedure, shortened: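 Following an 18 h incubation at 37 °C and a 2 h calcium dye load, TRHR-HEK293 cells were exposed to compound (5 min, room temperature) and challenged with TRH, 1 nM final.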

[7] = target: Thyrotropin-releasing hormone receptor (Homo sapiens) (UniProt P34981); test: qHTS assay to identify small molecule agonists of the thyrotropin-releasing hormone receptor (TRHR) signaling pathway (AID 1346891; calls by dose curve;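 also: HEK293 cells expressing TRHR with calcium dye readout; series mostly up to about 58 µM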)
Procedure, shortened: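 Kinetic fluorescence (3 min, 1 s intervals) reported intracellular calcium after compound transfer onto TRHR-Hek293 cells pre-loaded with dye for 2 h at 37 °C.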

[8] = Human pregnane X receptor (PXR) small molecule agonists, qHTS cell viability counter screen (AID 1346977); also: nearly all actives have a fitted effect of over 50% in size
Procedure, shortened: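 HepG2 cells stably carrying the PXR-Luc reporter are cultured with 5% charcoal-stripped FBS and treated with compounds for 24hr. CellTiter-Fluor is added at 23hr and fluorescence is read after 1hr.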

[9] = Caspase-3/7 induction in HepG2 cells by small molecules, qHTS assay (AID 1346978); also: nearly all actives have a fitted effect of over 15% in size
Procedure, shortened: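 Wild-type HepG2 cells, 2,000/well, settled 5 hr at 37 C and 5% CO2, then compound-treated for 17 hr; caspase-3/7 activity read by luminescent Caspase-Glo 3/7 after 30 min at room temperature.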

[10] = Caspase-3/7 induction in CHO-K1 cells by small molecules, qHTS cell viability counter screen (AID 1346979); also: nearly all actives have a fitted effect of over 35% in size
Procedure, shortened: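 Seeding: 1,500 CHO-K1 cells/well. Rest: 5hr, 37C. Treatment: compounds in DMSO, 16hr. Read: CellTiter-Fluor, 1hr, fluorescence.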

[11] = Caspase-3/7 induction in CHO-K1 cells by small molecules, qHTS assay (AID 1346980); also: nearly all actives have a fitted effect of over 15% in size
Procedure, shortened: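 Wild-type CHO-K1 cells exposed to compounds for 17hr at 37 C, 5% CO2. Caspase-3/7 activity then measured by Caspase-Glo 3/7 luminescence after 30min at room temperature.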

[12] = Caspase-3/7 induction in HepG2 cells by small molecules, qHTS cell viability counter screen (AID 1346981); also: series mostly up to about 92 µM; nearly all actives have a fitted effect of over 30% in size
Procedure, shortened: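 Viability determined by CellTiter-Fluor fluorescence in HepG2 wells also used for the luminescent Caspase-Glo 3/7 read. Compounds were present for 16 hr at 37 C, 5% CO2 before reagent addition.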

[13] = target: Nuclear receptor subfamily 1 group I member 2 (Homo sapiens) (UniProt O75469); test: Human pregnane X receptor (PXR) small molecule agonists, qHTS assay (AID 1346982); also: nearly all actives have a fitted effect of over 35% in size
Procedure, shortened: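 Compound-induced hPXR transactivation of a CYP3A4 luciferase reporter was scored in HepG2 PXR-Luc cells over 24 hr at 37 C, 5% CO2, by luminescence.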

[14] = target: Nuclear receptor subfamily 1 group I member 2 (Rattus norvegicus) (UniProt Q9R1A7); test: Rat pregnane X receptor (rPXR) activation by small molecules, qHTS assay (AID 1346983); conditions: rPXR luciferase reporter cells, One-Glo luminescence, 24 h; stronger effect = higher value; also: nearly all actives have a fitted effect of over 20% in size
Procedure, shortened: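 Cell-based rPXR activation assay: rPXR cells, 2,000 per well, rested 5hr at 37 C, then exposed to compounds in DMSO for 24 hr at 37 C. Luciferase activity read by One-Glo luminescence after 30 min at room temperature.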

[15] = target: Nuclear receptor subfamily 1 group I member 2 (Homo sapiens) (UniProt O75469); test: CYP3A4 induction through human pregnane X receptor (PXR) by small molecules, qHTS assay (AID 1346984); also: nearly all actives have a fitted effect of over 40% in size
Procedure, shortened: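 Readings come from a luciferase reporter: DPX-2 cells, which are HepG2 cotransfected with PXR and a CYP3A4-promoter construct, were exposed to test compounds for 24 h at 37C before One-Glo detection.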

[16] = target: Acetylcholinesterase (Homo sapiens) (UniProt P22303); test: Acetylcholinesterase (AChE) small molecule antagonists: colormetric cell-based qHTS assay (AID 1347395; calls by dose curve; also: nearly all actives have a fitted effect of over 30% in size)
Procedure, shortened: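 Quantitative HTS in attached SH-SY5Y cells: 30 min compound exposure, then 90 min with acetylthiocholine and DTNB at 37 C; colour from thiocholine reports AChE activity.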

[17] = target: Acetylcholinesterase (Homo sapiens) (UniProt P22303); test: Acetylcholinesterase (AChE) small molecule antagonists: fluorescence cell-based qHTS assay (AID 1347398; calls by dose curve; also: nearly all actives have a fitted effect of over 50% in size); conditions: Potency: AChE activity
Procedure, shortened: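 Endogenous acetylcholinesterase of SH-SY5Y neuroblastoma cells is measured in situ. After overnight attachment and 30 min compound exposure, cells receive acetylthiocholine and Thiolite Green; fluorescence is read after 40 min at room temperature.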

[18] = target: Acetylcholinesterase (Homo sapiens) (UniProt P22303); test: Acetylcholinesterase (AChE) small molecule antagonists: enzyme-based qHTS assay with human liver microsomes (AID 1347399; calls by dose curve; also: nearly all actives have a fitted effect of over 60% in size); conditions: Potency: qHTS inhibition
Procedure, shortened: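 Recombinant human AChE (50 mU/mL in the enzyme mix) and human liver microsomes (0.25 mg/mL final) were preincubated with compound and NADPH (0.25 mg/mL final) for 30 min at 37 C. Acetylthiocholine/DTNB was then added; thiocholine was read colorimetrically after 10 min at room temperature.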

[19] = target: Cytochrome P450 2D6 (Homo sapiens) (UniProt P10635); test: Cytochrome P450 Family 2 Subfamily D Member 6 (CYP2D6) small molecule antagonists: luciferase reporter qHTS assay (AID 1671196); also: nearly all actives have a fitted effect of over 50% in size; also: potency is read from the fitted curve at half-maximal effect
Procedure, shortened: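 Each well received CYP2D6 with its proluciferin substrate and chemical, sat 10 min, then got NADPH regeneration solution for 1 h at room temperature. Luminescence in RLU served as the activity measure.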

[20] = target: Acetylcholinesterase (Homo sapiens) (UniProt P22303); test: Acetylcholinesterase (AChE) small molecule antagonists: enzyme-based qHTS assay (AID 1347397; calls by dose curve; also: nearly all actives have a fitted effect of over 55% in size); conditions: Potency: AChE enzyme activity inhibition
Procedure, shortened: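 Enzyme inhibition was scored from DTNB-detected thiocholine formed by recombinant human AChE acting on acetylthiocholine. The 30 min compound preincubation and 10 min substrate reaction were both run at room temperature, with DMSO as vehicle control.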
% is scaled to controls: 0 for no effect and ±100 for the full control effect.

Nuclear receptor subfamily 1 group I member 2 (Homo sapiens), sequence (O75469 whole entry, looked up): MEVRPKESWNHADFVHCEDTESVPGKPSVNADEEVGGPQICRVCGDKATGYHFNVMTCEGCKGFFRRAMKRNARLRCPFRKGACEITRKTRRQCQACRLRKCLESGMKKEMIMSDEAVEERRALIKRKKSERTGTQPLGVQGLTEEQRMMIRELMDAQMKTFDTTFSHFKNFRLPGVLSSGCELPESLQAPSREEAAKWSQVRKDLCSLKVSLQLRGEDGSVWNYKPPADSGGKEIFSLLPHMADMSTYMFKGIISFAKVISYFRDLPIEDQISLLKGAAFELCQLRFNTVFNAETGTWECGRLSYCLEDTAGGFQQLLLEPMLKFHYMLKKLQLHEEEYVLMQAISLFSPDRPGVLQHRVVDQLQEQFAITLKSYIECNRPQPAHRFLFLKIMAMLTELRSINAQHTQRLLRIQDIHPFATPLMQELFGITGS
Cytochrome P450 2D6 (Homo sapiens), sequence (P10635 whole entry, looked up): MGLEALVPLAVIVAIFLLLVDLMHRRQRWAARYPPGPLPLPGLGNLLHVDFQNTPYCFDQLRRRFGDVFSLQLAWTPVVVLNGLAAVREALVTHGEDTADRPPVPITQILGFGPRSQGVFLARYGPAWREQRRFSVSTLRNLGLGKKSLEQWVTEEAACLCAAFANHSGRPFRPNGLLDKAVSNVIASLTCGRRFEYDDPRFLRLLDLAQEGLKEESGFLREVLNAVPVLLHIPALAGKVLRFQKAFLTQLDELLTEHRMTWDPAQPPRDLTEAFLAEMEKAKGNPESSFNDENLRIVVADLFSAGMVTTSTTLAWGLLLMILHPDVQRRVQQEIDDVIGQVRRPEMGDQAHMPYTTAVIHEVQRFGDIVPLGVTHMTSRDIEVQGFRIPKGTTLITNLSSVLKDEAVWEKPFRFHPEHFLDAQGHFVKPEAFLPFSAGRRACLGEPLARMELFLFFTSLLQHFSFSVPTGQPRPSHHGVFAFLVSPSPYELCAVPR
Acetylcholinesterase (Homo sapiens), sequence (P22303 whole entry, looked up): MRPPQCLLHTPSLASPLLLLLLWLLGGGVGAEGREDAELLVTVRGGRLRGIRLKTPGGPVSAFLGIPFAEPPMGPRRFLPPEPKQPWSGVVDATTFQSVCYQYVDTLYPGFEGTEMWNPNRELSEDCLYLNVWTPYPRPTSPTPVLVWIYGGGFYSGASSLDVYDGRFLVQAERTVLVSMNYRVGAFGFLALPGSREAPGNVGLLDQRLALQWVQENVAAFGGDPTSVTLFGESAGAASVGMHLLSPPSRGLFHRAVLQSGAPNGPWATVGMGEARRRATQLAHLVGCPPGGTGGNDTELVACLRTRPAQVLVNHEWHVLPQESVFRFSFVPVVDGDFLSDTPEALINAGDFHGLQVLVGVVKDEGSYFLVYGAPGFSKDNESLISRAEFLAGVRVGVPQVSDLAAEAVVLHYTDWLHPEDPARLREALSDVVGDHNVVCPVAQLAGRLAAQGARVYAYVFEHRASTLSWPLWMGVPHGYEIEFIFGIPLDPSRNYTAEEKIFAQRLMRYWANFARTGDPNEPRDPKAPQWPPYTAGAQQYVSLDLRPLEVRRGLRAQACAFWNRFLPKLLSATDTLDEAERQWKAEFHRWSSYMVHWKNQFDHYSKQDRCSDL
Thyrotropin-releasing hormone receptor (Homo sapiens), sequence (P34981 whole entry, looked up): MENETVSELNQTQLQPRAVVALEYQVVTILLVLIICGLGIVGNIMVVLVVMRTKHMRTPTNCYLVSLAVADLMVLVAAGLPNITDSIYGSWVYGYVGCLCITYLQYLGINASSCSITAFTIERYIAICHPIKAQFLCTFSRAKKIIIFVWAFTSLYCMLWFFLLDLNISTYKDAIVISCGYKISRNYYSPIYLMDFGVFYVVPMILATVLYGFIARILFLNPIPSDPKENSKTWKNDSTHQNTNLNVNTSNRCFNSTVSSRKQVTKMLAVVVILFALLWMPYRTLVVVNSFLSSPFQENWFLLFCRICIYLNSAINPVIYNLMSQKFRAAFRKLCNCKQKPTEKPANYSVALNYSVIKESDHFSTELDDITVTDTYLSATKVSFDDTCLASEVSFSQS
Nuclear receptor subfamily 1 group I member 2 (Rattus norvegicus), sequence (Q9R1A7 whole entry, looked up): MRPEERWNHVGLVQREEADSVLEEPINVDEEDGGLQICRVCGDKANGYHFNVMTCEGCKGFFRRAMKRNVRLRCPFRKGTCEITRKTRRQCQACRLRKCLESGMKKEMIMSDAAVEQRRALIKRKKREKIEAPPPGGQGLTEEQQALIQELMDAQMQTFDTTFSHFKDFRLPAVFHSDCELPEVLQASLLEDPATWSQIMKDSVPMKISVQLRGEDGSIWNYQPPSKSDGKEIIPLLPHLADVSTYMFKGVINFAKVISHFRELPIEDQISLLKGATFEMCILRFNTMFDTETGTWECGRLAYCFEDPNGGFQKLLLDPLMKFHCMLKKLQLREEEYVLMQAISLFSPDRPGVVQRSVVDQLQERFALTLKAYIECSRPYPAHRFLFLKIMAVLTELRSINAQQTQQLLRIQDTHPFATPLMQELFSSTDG

C#CCN(C)[C@H](C)Cc1ccccc1
inactive: Potency [1] | Potency [2] | Potency [3] | outcome [4] | Potency [5] | outcome [6] | Potency [7] | Potency [8] | outcome [9] | Potency [10] | outcome [11] | Potency [12] | Potency [13] | max activation [14] -1.33% | outcome [15] | Potency [16] | Potency [17] | Potency [18]
active: Potency [19] 12.6 µM and 17.4 µM

COC(=O)c1ccccc1N
inactive: Potency [1] | Potency [2] | Potency [3] | outcome [4] | Potency [5] | outcome [6] | Potency [7] | Potency [8] | outcome [9] | Potency [10] | outcome [11] | Potency [12] | Potency [13] | Potency [16] | Potency [20] | Potency [17] | Potency [18] | Potency [19]

Cc1[nH]c(=O)n(C(C)(C)C)c(=O)c1Cl
inactive: Potency [1] | Potency [2] | Potency [3] | outcome [4] | Potency [5] | Potency [8] | outcome [9] | Potency [10] | outcome [11] | Potency [13] | Potency [16] | Potency [20] | Potency [17] | Potency [18] | Potency [19]

CC(NC(C)(C)C)C(=O)c1cccc(Cl)c1 (stereo not given)
inactive: Potency [1] | Potency [2] | Potency [3] | outcome [4] | Potency [5] | outcome [6] | Potency [7] | Potency [8] | outcome [9] | Potency [10] | outcome [11] | max activation [14] -1.59%

O=C(O)c1ccccn1
inactive: Potency [1] | Potency [2] | Potency [3] | outcome [4] | Potency [5] | Potency [8] | outcome [9] | Potency [10] | outcome [11] | Potency [12] | outcome [15] | Potency [16] | Potency [20] | Potency [17] | Potency [18] | Potency [19]

CC(C)(C)OOC(=O)c1ccccc1
inactive: Potency [1] | Potency [2] | Potency [3] | outcome [4] | Potency [5] | Potency [8] | outcome [9] | Potency [10] | outcome [11] | Potency [12] | Potency [13] | Potency [16] | Potency [20] | Potency [17] | Potency [18] | Potency [19]

ClCCBr
inactive: Potency [1] | Potency [2] | Potency [3] | outcome [4] | Potency [5] | outcome [6] | Potency [7] | Potency [8] | outcome [9] | Potency [10] | outcome [11] | Potency [12] | Potency [16] | Potency [20] | Potency [17] | Potency [18]
35.5 µM (active) and inactive: Potency [19]

ClCc1cccnc1
inactive: Potency [1] | Potency [2] | Potency [3] | outcome [4] | Potency [5] | outcome [6] | Potency [7] | Potency [8] | outcome [9] | Potency [10] | outcome [11] | Potency [12] | Potency [13] | Potency [16] | Potency [17] | Potency [18] | Potency [19]
